Screens deposited in PubChem by Broad Institute.
This is a sample that favours compounds with a hit; in the whole collection about 3% have one here.
Vif imaging = blocks HIV Vif function | inhibition, % at 7.49 µM | HEK293T cells, Vif self-association by quenched fluorescence, imaging, 24 h | 340,000 tested, 0.35% active | AID 602346; in the data active means inhibition above about 50%, passing the limit was not always enough; inconclusive means no clear call, values can overlap the other calls; inactive means below about 31%
MITF TRPM1 HTS = activators of MITF-driven TRPM1 promoter activity in SK-MEL-5 cells. SK-MEL-5 TRPM1-promoter luciferase, 24 h; % of positive control, neutral wells = 0. activation, % at 12.5 µM. 300,000 tested, 0.75% active. AID 588334;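 active means mean activation of at least 80% with every replicate also reaching 80%; inconclusive means mean reaches 80% but some replicate falls short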;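 further: 0% = neutral control wells and 100% = parthenolide positive control wells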
PfHsp90 yeast 2 = reduces growth (ATP signal) of yeast expressing P. falciparum Hsp90; inhibition, % at 9.4 µM; 310,000 tested, 0.32% active; S. cerevisiae expressing PfHsp90, BacTiter-Glo ATP, 48 h; yeast lacking PDR1 and PDR3 efflux regulators; AID 504621;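 active means every replicate shows inhibition above about 80%, whatever the replicate mean, limit read from the data; inconclusive means mean inhibition reaches the set limit but some replicate falls short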;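 further: 0% = DMSO neutral controls and 100% = 20 µM radicicol positive controls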
Wnt bcat act = activates Wnt/beta-catenin signaling in a reporter cell assay; activator, plate reader; activation, % at 9.35 µM; 300,000 tested, 1.2% active; AID 743398; in the data active means activation above about 30%, passing the limit was not always enough; inconclusive means no clear call, values can overlap the other calls;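 further: 0% = neutral control wells and 100% = positive control wells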
esBAF inh = SWI/SNF esBAF complex inhibition | mouse ES cells, Bmi1-luciferase knock-in reporter, 24 h; 100% = twice the neutral-well signal | reporter increase, % at 12.5 µM | 350,000 tested, 2% active; in the data active means activation above about 40%; inconclusive means no clear call, values can overlap the other calls;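 further: 0% = median of the plate's neutral control wells and 100% = double that signal; a rise in the Bmi1 reporter signal indicates esBAF inhibition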
N-glyco inh = blocks N-linked glycosylation in D54 reporter cells; D54 ERlucT glycosylation luciferase reporter, 24 h; percent of 100 nM tunicamycin response; reporter increase, % at 12.5 µM; 360,000 tested, 0.23% active; AID 588692;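 active means mean luciferase reporter signal, scaled so untreated is 0 and the glycosylation-blocking control 100, at or above a set limit in every replicate; inconclusive means mean reaches the limit but not every replicate does; inactive means mean below the limit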;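 further: luciferase carries N-glycosylation sites so blocking glycosylation raises the light; 0% = median of neutral control wells and 100% = median of 100 nM tunicamycin wells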
Active calls of the source: *; ? = inconclusive; · = no result shown.

SMILES | Vif imaging | MITF TRPM1 HTS | PfHsp90 yeast 2 | Wnt bcat act | esBAF inh | N-glyco inh
CC(=O)c1ccc(Nc2ncnc3c2oc2ccccc23)cc1 | · | 60.1 | -7.0 | · | 64.7* | -3.4
COc1ccc(NC(=O)C23CC4CC(C2)CC(c2ccccc2)(C4)C3)c(OC)c1 | 5.6 | -3.8 | -2.1 | -6.7 | · | -2.3
O=C(Nc1ccc(F)c(F)c1)c1ccc2c(c1)OCO2 | -1.3 | 84.7* | 12.8 | · | 58.1* | -2.4
Cc1ccc(OCC(=O)Nc2ccc(Cl)cc2)c([N+](=O)[O-])n1 | · | 109.7* | 4.7 | 41.5* | 62.9* | 3.2
COc1ccc(-c2coc3cc(OC(C)=O)ccc3c2=S)cc1 | 20.6 | 87.2* | -42.4 | -3.3 | 66.2* | -2.1
CC(=O)c1ccc(OCc2cc(C(=O)NCCN3CCCC(O)C3)no2)cc1 (stereo unspecified) | -23.5 | -5.7 | -8.5 | -0.8 | 3.3 | 2.1
COc1ccccc1C(=O)NCC[N+](C)(C)C | · | · | · | -2.3 | · | ·
COc1ccccc1C(=O)C1CCCN(Cc2ccc(Oc3ncccn3)cc2)C1 (stereo unspecified) | 1.5 | -6.8 | · | -3.4 | · | -0.1
C[C@H](CO)N1C[C@H](C)[C@H](CN(C)S(=O)(=O)c2ccc(Cl)cc2)Oc2ccc(NC(=O)CCC(F)(F)F)cc2CC1=O | · | · | · | · | -3.4 | ·
Cc1c(C(=O)NCc2cccs2)oc2ccc(Br)cc12 | -18.5 | · | · | · | 50.9* | -8.3
COc1ccc(OC)c(C(=O)N2CCC(CCC(=O)NC3CC3)CC2)c1 | 1.1 | -0.9 | 16.7 | 1.1 | -6.1 | 1.0
Cc1nc(N=Nc2ccc(O)cc2)n[nH]1 | -2.7 | 38.3 | -19.8 | 43.8* | 4.4 | -3.8
CCN(CC)S(=O)(=O)c1cccc(NC(=O)c2cc3ccccc3o2)c1 | -9.6 | 8.3 | -26.6 | 8.8 | ? | -1.8
C[C@@H]1CN([C@H](C)CO)S(=O)(=O)c2ccc(/C=C/c3ccccc3)cc2O[C@H]1CN(C)C(=O)c1cccnc1 | · | · | · | · | 10.5 | ·
Cc1nc2ccccc2c(=O)n1/N=C/c1ccc(N(C)C)cc1 | 7.6 | 18.7 | -0.8 | 0.2 | -2.5 | 1.1
COc1ccc(NC(=O)c2coc(C)c2)cc1 | -18.4 | · | -16.6 | 9.6 | 74.1* | -0.1
O=C1CN(C(=O)/C=C/c2ccccc2)CCN1 | 37.0 | 2.0 | -4.0 | -2.0 | -2.1 | -0.3
CN(C)c1cccc(-c2csc(N3CCC(C(N)=O)CC3)n2)c1 | 1.9 | 83.5* | · | 32.6* | 60.3* | -3.8
COC(=O)C(C)N1C(=O)S/C(=C\c2ccc(-c3ccc(C(=O)O)cc3C)o2)C1=O (stereo unspecified) | -11.4 | 36.0 | -19.1 | 7.3 | 71.0* | 4.9
O=C(NNC(=S)Nc1ccccc1Cl)c1ccccc1Cl | · | 77.8 | -1.0 | 26.0 | 53.1* | -1.6
CC(C(=O)Nc1ccc(F)c(F)c1)N1CCN(C)CC1 (stereo unspecified) | 5.6 | -3.8 | 7.0 | 0.8 | -1.5 | 1.4
Cc1cc(C)nc(Nc2ccc(C)c([N+](=O)[O-])c2)n1 | 12.3 | 42.3 | -28.7 | 8.9 | 49.2* | -0.1
CCCCC(=O)NC(c1ccc(C(C)C)cc1)c1ccc2cccnc2c1O (stereo unspecified) | -15.5 | -69.6 | 89.7* | -12.5 | -30.5 | -12.0
O=[N+]([O-])c1cccc(C2=NC(c3ccccc3)CO2)c1 (stereo unspecified) | 2.3 | 27.0 | -2.1 | ? | 45.4* | -0.7
O=C(NC1CCCCCCC1)c1cccc(Cl)c1 | -2.5 | 64.0 | -12.5 | 19.7 | 59.8* | -1.1
SMILES | Vif imaging | MITF TRPM1 HTS | PfHsp90 yeast 2 | Wnt bcat act | esBAF inh | N-glyco inh
c1ccc2[nH]c(CCCc3nc4ccccc4[nH]3)nc2c1 | 0.4 | · | -25.4 | 2.0 | -3.1 | 1.4
O=c1[nH]nc(-c2ccc(NCCO)c([N+](=O)[O-])c2)c2ccccc12 | 55.7* | 5.4 | 7.2 | 4.1 | 1.8 | -3.8
CCOc1cc(S(=O)(=O)NCc2ccc(OC)cc2)c(OCC)cc1-n1cnnn1 | 6.4 | -0.8 | 11.8 | · | 3.6 | 29.8*
O=C(Nc1ccc2c(c1)OCO2)c1cccc(Cl)c1 | 0.0 | 103.6* | 27.3 | -0.9 | 63.9* | 1.2
O=[N+]([O-])c1ccc(N=Nc2c(Cl)cc(O)cc2Cl)cc1 | -13.1 | -22.5 | 131.2* | -16.0 | -55.8 | -10.5
CC(C)NC(=O)N(C)C[C@@H]1Oc2ccc(NC(=O)Cc3cn(C)c4ccccc34)cc2C(=O)N([C@@H](C)CO)C[C@@H]1C | · | · | · | · | -2.9 | ·
CCn1nc(C(=O)OCC(=O)Nc2nc(-c3ccc(OC)cc3)cs2)c2ccccc2c1=O | 17.9 | 68.2 | -9.1 | · | 56.8* | -5.5
CO[C@@H]1CN(C)C(=O)c2ccc(NS(=O)(=O)c3ccc(C)cc3)cc2OC[C@H](C)N(Cc2nccs2)C[C@H]1C | · | · | · | · | -0.3 | ·
O=C(CCc1nnc(Cc2ccc(-c3ccccc3)cc2)o1)N1CCCC1 | -11.3 | -2.1 | 5.0 | -0.9 | · | 0.0
O=C(O)C(=O)/C(=C\c1cccc(Cl)c1)c1ccc2ccccc2n1 | 17.3 | 22.8 | -14.8 | 39.6* | 78.4* | -2.0
O=C(NC1CCN(Cc2ccc(F)cc2)CC1)c1ccccc1 | -9.6 | · | 6.8 | 0.4 | -9.8 | -2.0
O=C(O)c1ccc(CSc2nnc(-c3ccccc3Cl)n2-c2ccccc2)cc1 | -12.8 | -9.8 | 2.6 | -1.8 | -0.5 | 0.0
C[C@@H]1CN([C@H](C)CO)C(=O)Cc2cc(NC(=O)CCN3CCOCC3)ccc2O[C@H]1CN(C)S(=O)(=O)c1ccccc1 | · | · | · | · | -1.6 | ·
CCc1noc(C)c1C(=O)NNC(=O)COc1ccccc1C | 18.4 | -3.9 | 6.9 | 34.4* | -7.8 | 3.8
O=C(/C=C/c1ccc([N+](=O)[O-])cc1)c1ccccc(=O)c1O | 1.4 | -66.9 | 123.0* | -21.2 | · | 21.2
CCc1ccc2[nH]c3nc(SCC(=O)NNC(=O)c4ccc(C(C)(C)C)cc4)nnc3c2c1 | 89.5* | · | -21.8 | · | 7.0 | 22.8
CCOC(=O)c1cccc(-c2c(-c3ccccc3)ncc3cc(OC)c(OC)cc23)c1 | 10.3 | 97.4* | -7.7 | -0.9 | 66.8* | -5.4
N=c1c2c(ncn1CCCO)Oc1c(ccc3ccccc13)C2c1ccccc1 (stereo unspecified) | -4.6 | -32.2 | 3.5 | 42.5* | · | 9.2
O=C(Nc1ccccc1)c1ccc(-c2ccccc2C(F)(F)F)o1 | -1.7 | 79.5 | 27.1 | 29.3 | 52.2* | -0.8
COc1ccc(S(=O)(=O)NC2(C(F)(F)F)NC(=O)N(CCc3ccccc3)C2=O)cc1 (stereo unspecified) | 55.1* | · | 6.1 | 0.7 | 12.8 | -1.4
C=CCOc1c(Br)cc(/C=N/NC(=O)Cc2ccc(C(F)(F)F)cc2[N+](=O)[O-])cc1OC | -17.8 | -3.3 | -3.4 | · | -4.6 | 7.1
Cc1cccnc1NC(=O)c1ccc(S(=O)(=O)N2CCCCCC2)cc1 | 0.2 | 6.0 | 11.5 | -2.0 | · | -1.6
Cc1ccc2[nH]c(=O)c3cc(C(=O)NCC4CCCO4)sc3c2c1 (stereo unspecified) | -10.2 | 12.7 | 16.6 | -0.7 | · | 2.6
CC(C)(C)NCC(O)COc1ccccc1C1CCCC1 (stereo unspecified) | 51.6* | -4.4 | 5.9 | -1.3 | -8.7 | 2.5
COc1ccc(N2CCN(C(c3cccc(OC)c3OC)c3nnnn3C3CCCC3)CC2)cc1 (stereo unspecified) | 6.7 | -6.4 | 31.7 | -0.9 | -3.5 | -3.7
CN1c2ccc(-c3cccc(F)c3)cc2[C@H]2[C@H](CCN2C(=O)Cc2ccccc2)[C@H]1CO | · | · | · | · | -2.1 | ·
Oc1cccc(N2Cc3ccccc3C2)c1 | 4.4 | 12.9 | -5.5 | · | 20.9 | -1.4
CC(C)(C)C(=O)Nc1nc(-c2ccccc2)ns1 | -21.5 | · | · | · | 48.6* | -6.6
